Experimental data taken from PubChem BioAssay (EPA / NIEHS).
Values joined by “and” are separate entries in the source; they are usually repeats but may differ in a detail not shown here. Identical values can stand only once. Results filed as inconclusive are left out. A structure can be active in one record and inactive in another. Active and inactive are the calls of the source. Rule for the calls, unless noted: active = hit-call score of the fitted dose curve at least 0.9, where 1 is the maximum; inactive = score below 0.9.

Legend:
[1] = target: Bile acid receptor (Homo sapiens) (UniProt Q96RI1); assay: ATG_FXR_TRANS: Attagene TRANS-FACTORIAL HepG2 Assay for Farnesoid X Receptor (FXR) (AID 2282979; active = hit-call score of the fitted dose curve at least 0.9, where 1 is the maximum;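 note: hits raise reporter mRNA above DMSO so AC50 marks FXR activation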); details: HepG2 Attagene TRANS FXR-GAL4 reporter transcription
Chain of Bile acid receptor (Homo sapiens) (Q96RI1 whole entry, looked up, the tested form may be a part): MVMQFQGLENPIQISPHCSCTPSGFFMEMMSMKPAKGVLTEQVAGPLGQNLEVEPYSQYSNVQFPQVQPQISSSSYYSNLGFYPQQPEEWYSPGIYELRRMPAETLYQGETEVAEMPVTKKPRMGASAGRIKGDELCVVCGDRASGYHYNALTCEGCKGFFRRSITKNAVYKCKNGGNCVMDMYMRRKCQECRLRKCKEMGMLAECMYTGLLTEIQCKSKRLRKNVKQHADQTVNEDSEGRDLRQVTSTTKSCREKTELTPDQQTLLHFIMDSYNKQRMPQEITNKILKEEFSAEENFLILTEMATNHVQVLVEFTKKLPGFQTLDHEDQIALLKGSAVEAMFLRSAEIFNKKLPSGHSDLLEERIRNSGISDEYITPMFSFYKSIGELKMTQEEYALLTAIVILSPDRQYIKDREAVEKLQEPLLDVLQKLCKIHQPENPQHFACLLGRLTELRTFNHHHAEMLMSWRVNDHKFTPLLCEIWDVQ
Procedure, shortened: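 After 24 h chemical treatment of transfected HepG2 cells, GAL4-UAS reporter transcripts driven by an exogenous FXR-GAL4 fusion were measured by RT-PCR and capillary electrophoresis. Increases over DMSO were fitted.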

[2] = target: Hepatocyte nuclear factor 4-alpha (Homo sapiens) (UniProt P41235); assay: ATG_HNF4a_TRANS: Attagene TRANS-FACTORIAL HepG2 Assay for human Hepatocyte Nuclear Factor 4 alpha (HNF4a) (AID 2282982; active = hit-call score of the fitted dose curve at least 0.9, where 1 is the maximum); details: HepG2 HNF4a transactivation reporter, mRNA readout
Chain of Hepatocyte nuclear factor 4-alpha (Homo sapiens) (P41235 whole entry, looked up, the tested form may be a part): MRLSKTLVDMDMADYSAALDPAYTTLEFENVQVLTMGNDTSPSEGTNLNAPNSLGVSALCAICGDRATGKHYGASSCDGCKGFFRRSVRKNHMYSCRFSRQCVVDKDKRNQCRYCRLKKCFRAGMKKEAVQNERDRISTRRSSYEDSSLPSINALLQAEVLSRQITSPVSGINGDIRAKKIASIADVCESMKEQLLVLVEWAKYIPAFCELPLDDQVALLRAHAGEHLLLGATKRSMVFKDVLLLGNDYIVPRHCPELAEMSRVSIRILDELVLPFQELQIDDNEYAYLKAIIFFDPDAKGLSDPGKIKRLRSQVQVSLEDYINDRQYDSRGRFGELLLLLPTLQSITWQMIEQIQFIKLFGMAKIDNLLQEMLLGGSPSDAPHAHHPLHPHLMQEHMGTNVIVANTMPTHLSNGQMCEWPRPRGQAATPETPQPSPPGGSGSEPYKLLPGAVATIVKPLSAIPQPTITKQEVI
Procedure, shortened: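 HepG2 cells transiently transfected with multiplexed GAL4-UAS reporter units responsive to chimeric NR-GAL4 proteins; compound exposure 24 h. Reporter mRNA quantified by RT-PCR, 6-FAM labelling, HpaI digestion and capillary electrophoresis; gain of signal versus DMSO baseline.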

[3] = target: Nuclear receptor subfamily 4 group A member 2 (Homo sapiens) (UniProt P43354); assay: ATG_NURR1_TRANS: Attagene TRANS-FACTORIAL HepG2 Assay for human Nuclear Receptor Related Protein 1 (NURR1) (AID 2282985; active = hit-call score of the fitted dose curve at least 0.9, where 1 is the maximum); details: HepG2 Attagene TRANS reporter, mRNA readout
Chain of Nuclear receptor subfamily 4 group A member 2 (Homo sapiens) (P43354 whole entry, looked up, the tested form may be a part): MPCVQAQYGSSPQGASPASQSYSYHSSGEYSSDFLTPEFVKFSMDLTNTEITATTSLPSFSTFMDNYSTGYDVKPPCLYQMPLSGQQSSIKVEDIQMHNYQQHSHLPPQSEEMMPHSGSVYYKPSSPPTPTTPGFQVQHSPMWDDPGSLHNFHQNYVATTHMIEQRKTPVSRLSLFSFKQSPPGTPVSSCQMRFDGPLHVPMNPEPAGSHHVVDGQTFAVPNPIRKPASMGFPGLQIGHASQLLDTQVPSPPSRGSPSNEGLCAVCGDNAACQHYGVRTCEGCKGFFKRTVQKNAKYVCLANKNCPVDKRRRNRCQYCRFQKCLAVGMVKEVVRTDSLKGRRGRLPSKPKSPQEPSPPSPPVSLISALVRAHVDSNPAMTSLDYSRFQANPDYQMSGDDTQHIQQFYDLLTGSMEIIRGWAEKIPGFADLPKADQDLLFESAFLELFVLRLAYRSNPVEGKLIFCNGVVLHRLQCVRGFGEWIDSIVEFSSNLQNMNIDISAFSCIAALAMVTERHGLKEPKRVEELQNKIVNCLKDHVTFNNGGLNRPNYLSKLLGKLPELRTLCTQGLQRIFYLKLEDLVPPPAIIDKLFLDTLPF
Procedure, shortened: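 HepG2 cells transiently transfected with GAL4-UAS reporter units and chimeric NR-Gal4 constructs; chemical exposure 24 h. Reporter mRNA quantified by RT-PCR, fluorescent labelling and capillary electrophoresis; gain of signal fitted relative to DMSO baseline.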

[4] = target: Transcriptional activator Myb (Homo sapiens) (UniProt P10242); assay: ATG_Myb_CIS: Attagene CIS-FACTORIAL HepG2 Assay for human Myeloblastosis (Myb) Proto-Oncogene Transcription Factor (AID 2282986); details: HepG2 Attagene CIS-FACTORIAL Myb reporter transcription; actives raise or lower the signal
Chain of Transcriptional activator Myb (Homo sapiens) (P10242 whole entry, looked up): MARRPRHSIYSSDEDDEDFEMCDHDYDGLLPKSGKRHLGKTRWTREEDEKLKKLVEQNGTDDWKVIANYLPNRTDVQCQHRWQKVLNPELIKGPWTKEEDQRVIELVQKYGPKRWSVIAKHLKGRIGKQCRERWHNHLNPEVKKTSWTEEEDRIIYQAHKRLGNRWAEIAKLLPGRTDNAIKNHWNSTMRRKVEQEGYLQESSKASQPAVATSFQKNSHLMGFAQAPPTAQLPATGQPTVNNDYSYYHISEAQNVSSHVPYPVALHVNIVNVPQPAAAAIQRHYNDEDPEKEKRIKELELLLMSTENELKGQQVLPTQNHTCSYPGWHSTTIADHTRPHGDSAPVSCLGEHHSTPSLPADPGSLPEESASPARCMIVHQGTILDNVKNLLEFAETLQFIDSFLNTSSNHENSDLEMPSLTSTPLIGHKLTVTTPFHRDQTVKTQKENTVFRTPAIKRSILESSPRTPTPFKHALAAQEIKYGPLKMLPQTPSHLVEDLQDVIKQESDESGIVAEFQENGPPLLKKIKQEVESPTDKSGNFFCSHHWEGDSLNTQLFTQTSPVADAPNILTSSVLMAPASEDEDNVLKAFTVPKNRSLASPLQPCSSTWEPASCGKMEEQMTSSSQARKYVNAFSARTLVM
Procedure, shortened: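 Reporter transcript levels, quantified by fluorescent RT-PCR and capillary electrophoresis, serve as the read-out. Transfected HepG2 cells carrying cis-promoter reporter units are dosed for 24 hours, and curves are fitted bidirectionally against DMSO controls.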

[5] = target: Nuclear respiratory factor 1 (Homo sapiens) (UniProt Q16656); assay: ATG_NRF1_CIS: Attagene CIS-FACTORIAL HepG2 Assay for human Nuclear Respiratory Factor 1 (NRF1) Orphan Gene (AID 2282987); details: HepG2 NRF1 cis-element reporter, Attagene multiplex; actives raise or lower the signal
Chain of Nuclear respiratory factor 1 (Homo sapiens) (Q16656 whole entry, looked up): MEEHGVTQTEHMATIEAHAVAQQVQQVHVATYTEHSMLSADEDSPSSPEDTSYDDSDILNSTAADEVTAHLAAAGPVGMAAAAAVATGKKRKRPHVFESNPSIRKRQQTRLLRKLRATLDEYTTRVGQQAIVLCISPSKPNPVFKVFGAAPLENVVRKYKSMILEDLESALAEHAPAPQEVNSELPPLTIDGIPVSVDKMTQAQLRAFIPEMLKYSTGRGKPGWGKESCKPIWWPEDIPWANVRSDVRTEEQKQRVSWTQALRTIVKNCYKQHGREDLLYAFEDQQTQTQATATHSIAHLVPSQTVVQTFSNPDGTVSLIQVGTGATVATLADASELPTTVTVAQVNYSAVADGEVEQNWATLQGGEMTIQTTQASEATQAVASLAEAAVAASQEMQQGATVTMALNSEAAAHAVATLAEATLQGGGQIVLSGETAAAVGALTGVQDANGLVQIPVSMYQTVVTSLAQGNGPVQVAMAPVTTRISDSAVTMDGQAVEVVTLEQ
Procedure, shortened: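 Multiplexed cis-reporter assay, HepG2 cells, 24 h treatment. Total RNA → oligo(dT) RT → PCR with reporter-specific primers → 6-FAM primer extension → HpaI cut → CE. Bidirectional fit vs DMSO.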

[6] = ATG_NFI_CIS: Attagene CIS-FACTORIAL HepG2 Assay for human Nuclear Factor I (NFI) (AID 2282989); details: HepG2 cis-regulatory reporter, NFI response element transcription; actives raise or lower the signal
Procedure, shortened: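 Endogenous TF activity in HepG2 cells transiently transfected with cis-element-driven multiplexed reporter units, read 24 h after dosing. Reporter mRNA quantified by RT-PCR, 6-FAM labelling, HpaI digestion and capillary electrophoresis; bidirectional fit versus DMSO.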

[7] = target: Myc proto-oncogene protein (Homo sapiens) (UniProt P01106); assay: ATG_Myc_CIS: Attagene CIS-FACTORIAL HepG2 Assay for human Myelocytomatosis (Myc) Proto-Oncogene Transcription Factor (AID 2282990); details: HepG2, Attagene cis-reporter transcription factor activity; actives raise or lower the signal
Chain of Myc proto-oncogene protein (Homo sapiens) (P01106 whole entry, looked up): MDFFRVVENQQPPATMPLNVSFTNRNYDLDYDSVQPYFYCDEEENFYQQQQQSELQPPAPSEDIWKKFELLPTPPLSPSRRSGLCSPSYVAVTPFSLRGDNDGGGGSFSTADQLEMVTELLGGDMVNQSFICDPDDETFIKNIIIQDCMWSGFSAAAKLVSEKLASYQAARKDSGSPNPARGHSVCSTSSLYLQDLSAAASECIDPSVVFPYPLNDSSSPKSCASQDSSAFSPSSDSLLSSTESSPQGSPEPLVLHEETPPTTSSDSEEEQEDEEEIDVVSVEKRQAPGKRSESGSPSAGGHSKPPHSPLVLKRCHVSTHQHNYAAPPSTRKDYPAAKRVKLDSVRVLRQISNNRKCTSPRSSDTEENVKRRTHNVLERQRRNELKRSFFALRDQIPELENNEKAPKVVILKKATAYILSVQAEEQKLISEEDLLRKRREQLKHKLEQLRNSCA
Procedure, shortened: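 DMSO-normalised, bidirectionally fitted reporter mRNA signal. HepG2 cells transfected with cis reporter constructs, treated 24 h; transcripts detected by RT-PCR, 6-FAM primer extension and CE.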

[8] = ATG_NF_kB_CIS: Attagene CIS-FACTORIAL HepG2 Assay for human Nuclear Factor Kappa B (NF-kB) (AID 2282991); details: HepG2 Attagene cis-factorial NF-kB reporter mRNA; actives raise or lower the signal
Procedure, shortened: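 Transient MRTU transfection of human HepG2 liver cells → 24 h chemical exposure → total RNA, oligo(dT) RT → PCR, 6-FAM primer extension, HpaI digest 2 h 37 C → CE fragment analysis. Bidirectional fitting, DMSO negative control.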

[9] = ATG_NRF2_ARE_CIS: Attagene CIS-FACTORIAL HepG2 Assay for human Nuclear Factor Erythroid 2 Related Factor 2 (NFR2) response to Antioxidant Response Elements (ARE) (AID 2282992); details: HepG2 Attagene ARE/NRF2 reporter, transcription factor activity; actives raise or lower the signal;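 for AC50: reporter mRNA level measured by RT-PCR and capillary electrophoresis fluorescence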
Procedure, shortened: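 Cis-factorial assay: transfected HepG2 reporter library, 24 h dosing, mRNA readout via RT-PCR/CE; DMSO-referenced bidirectional analysis.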

[10] = BSK_3C_TissueFactor: BioMAP Diversity Plus: 3C Assay for Tissue Factor Biomarker Activity (AID 2282997); details: BioMAP 3C HUVEC, tissue factor biomarker readout; actives raise or lower the signal
Procedure, shortened: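 Endothelial monolayers (human umbilical vein, primary) are dosed, incubated 24 h, and assayed for Tissue Factor by ELISA; DMSO serves as negative control for bidirectional fitting.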

[11] = BSK_3C_uPAR: BioMAP Diversity Plus: 3C Assay for Urokinase-type plasminogen activator receptor (uPAR) Biomarker Activity (AID 2282998); details: BioMAP 3C HUVEC, uPAR biomarker ELISA; actives raise or lower the signal
Procedure, shortened: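 Primary human umbilical vein endothelial cells, 3C system; surface uPAR measured by ELISA 24 h after dosing. Cytotoxicity via SRB total protein in parallel cultures; bidirectional fit against DMSO.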

[12] = BSK_3C_VCAM1: BioMAP Diversity Plus: 3C Assay for Vascular cell adhesion molecule 1 (VCAM1) Biomarker Activity (AID 2282999); details: BioMAP 3C HUVEC, VCAM1 ELISA, cytokine-stimulated; actives raise or lower the signal
Procedure, shortened: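 Human umbilical vein endothelial cells were dosed with compound for 24 h, after which cell-surface VCAM-1 was quantified by ELISA. Bidirectional curve fitting used DMSO as negative control and activity baseline.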

[13] = BSK_4H_Eotaxin3: BioMAP Diversity Plus: 4H Assay for Eotaxin 3 Biomarker Activity (AID 2283000); details: primary human endothelial cells (HUVEC); actives raise or lower the signal
Procedure, shortened: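 ELISA quantitation of CCL26 (Eotaxin-3) protein from chemically dosed human vascular endothelial cells at 24 h; increases and decreases both scored relative to DMSO-treated baseline.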

[14] = ATG_M_06_TRANS: Attagene TRANS-FACTORIAL HepG2 Assay for M06 Transcription Factor (Internal Marker) (AID 2282983; active = hit-call score of the fitted dose curve at least 0.9, where 1 is the maximum;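 for AC50: potency for rise in reporter mRNA above DMSO baseline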); details: HepG2 Attagene TRANS M06 internal marker reporter
Procedure, shortened: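 Internal-marker background readout from a multiplexed TRANS reporter system in HepG2; 24 h dosing; mRNA induction quantified by RT-PCR plus capillary electrophoresis fluorescence; DMSO as negative control and baseline.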

[15] = ATG_Oct_MLP_CIS: Attagene CIS-FACTORIAL HepG2 Assay for human Octamer-Binding Transcription Factor (Oct) (AID 2282993); details: HepG2 Attagene cis-factorial Oct reporter, mRNA; actives raise or lower the signal
Procedure, shortened: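 HepG2 cells transiently transfected with cis-element-driven reporter transcription units (endogenous TF activity); 24 h compound exposure. Reporter mRNA quantified by RT-PCR, 6-FAM labelling, HpaI digestion and capillary electrophoresis; bidirectional fit versus DMSO baseline.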

[16] = target: Oxysterols receptor LXR-alpha (Homo sapiens) (UniProt Q13133); assay: ATG_LXRa_TRANS: Attagene TRANS-FACTORIAL HepG2 Assay for human Liver X Receptor alpha (LXRa) (AID 2282980; active = hit-call score of the fitted dose curve at least 0.9, where 1 is the maximum); details: HepG2 Attagene TRANS reporter, LXRa transactivation
Chain of Oxysterols receptor LXR-alpha (Homo sapiens) (Q13133 whole entry, looked up, the tested form may be a part): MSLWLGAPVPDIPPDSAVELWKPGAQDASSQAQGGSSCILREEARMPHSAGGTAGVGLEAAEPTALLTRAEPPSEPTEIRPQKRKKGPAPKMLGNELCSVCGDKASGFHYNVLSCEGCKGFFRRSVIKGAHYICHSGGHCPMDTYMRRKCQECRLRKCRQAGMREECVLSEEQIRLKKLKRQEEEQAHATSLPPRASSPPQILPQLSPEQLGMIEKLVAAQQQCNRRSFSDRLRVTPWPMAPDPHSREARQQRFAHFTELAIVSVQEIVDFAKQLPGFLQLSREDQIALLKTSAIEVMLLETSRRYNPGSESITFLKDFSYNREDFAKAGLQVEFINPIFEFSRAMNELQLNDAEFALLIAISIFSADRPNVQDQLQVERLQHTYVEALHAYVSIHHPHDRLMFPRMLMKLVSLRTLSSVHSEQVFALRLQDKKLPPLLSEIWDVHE
Procedure, shortened: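 In this multiplexed TRANS system, compounds act on HepG2 cells carrying GAL4-UAS reporter units and a receptor-GAL4 fusion for 24 h. Induced reporter RNA is amplified, fluorescently labelled and sized by capillary electrophoresis, with DMSO as baseline.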

[17] = target: Oxysterols receptor LXR-beta (Homo sapiens) (UniProt P55055); assay: ATG_LXRb_TRANS: Attagene TRANS-FACTORIAL HepG2 Assay for human Liver X Receptor beta (LXRb) (AID 2282981; active = hit-call score of the fitted dose curve at least 0.9, where 1 is the maximum); details: HepG2 Attagene TRANS GAL4-LXRb reporter, mRNA
Chain of Oxysterols receptor LXR-beta (Homo sapiens) (P55055 whole entry, looked up, the tested form may be a part): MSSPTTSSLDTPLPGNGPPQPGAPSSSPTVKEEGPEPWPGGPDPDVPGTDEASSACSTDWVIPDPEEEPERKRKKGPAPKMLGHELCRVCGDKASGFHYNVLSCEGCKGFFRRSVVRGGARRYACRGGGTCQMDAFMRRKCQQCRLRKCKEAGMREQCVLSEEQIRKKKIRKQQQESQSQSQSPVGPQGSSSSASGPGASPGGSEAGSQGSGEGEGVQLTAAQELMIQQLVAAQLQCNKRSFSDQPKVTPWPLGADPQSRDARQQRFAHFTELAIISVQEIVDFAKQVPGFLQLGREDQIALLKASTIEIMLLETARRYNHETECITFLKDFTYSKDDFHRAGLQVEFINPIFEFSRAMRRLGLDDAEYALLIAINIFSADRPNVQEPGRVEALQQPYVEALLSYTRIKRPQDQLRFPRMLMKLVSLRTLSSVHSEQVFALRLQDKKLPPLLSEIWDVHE
Procedure, shortened: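 HepG2 cells transiently transfected with multiple reporter transcription units carrying chimeric NR-Gal4 proteins acting on GAL4-UAS reporters; compound exposure 24 h. Reporter mRNA quantified by RT-PCR, 6-FAM labelling, HpaI digestion and capillary electrophoresis; gain of signal versus DMSO.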

[18] = ATG_M_32_TRANS: Attagene TRANS-FACTORIAL HepG2 Assay for M32 Transcription Factor (Internal Marker) (AID 2282984; active = hit-call score of the fitted dose curve at least 0.9, where 1 is the maximum); details: HepG2 Attagene TRANS M32 internal marker reporter
Procedure, shortened: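 HepG2 cells transiently transfected with multiple GAL4-UAS reporter transcription units, dosed for 24 hours; reporter mRNA quantified by RT-PCR, 6-FAM primer extension, HpaI digestion and capillary electrophoresis. Gain-of-signal fitted versus DMSO baseline; internal background-control marker.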

[19] = target: Cellular tumor antigen p53 (Homo sapiens) (UniProt P04637); assay: ATG_p53_CIS: Attagene CIS-FACTORIAL HepG2 Assay for human p53 Transcription Factor (AID 2282994); details: HepG2 p53 cis-element reporter, Attagene mRNA; actives raise or lower the signal
Chain of Cellular tumor antigen p53 (Homo sapiens) (P04637 whole entry, looked up): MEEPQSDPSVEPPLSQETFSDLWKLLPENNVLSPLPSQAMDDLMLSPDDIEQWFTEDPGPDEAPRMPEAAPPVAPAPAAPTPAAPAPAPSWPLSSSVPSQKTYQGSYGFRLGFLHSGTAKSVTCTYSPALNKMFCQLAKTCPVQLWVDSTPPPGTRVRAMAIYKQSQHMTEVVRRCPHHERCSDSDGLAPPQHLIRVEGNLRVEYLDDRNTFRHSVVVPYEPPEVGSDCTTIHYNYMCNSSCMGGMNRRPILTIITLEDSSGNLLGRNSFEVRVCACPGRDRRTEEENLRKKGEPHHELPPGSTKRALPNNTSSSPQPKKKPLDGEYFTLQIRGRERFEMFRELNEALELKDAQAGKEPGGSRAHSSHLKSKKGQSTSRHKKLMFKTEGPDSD
Procedure, shortened: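 Using HepG2 hepatoma cells carrying cis-acting multiplexed reporters, mRNA induction is detected after a 24 h exposure. Gain- and loss-of-signal responses are fitted relative to DMSO-treated cells.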

Measured: AC50

C=CC(=O)OCCCCCC(C)C
not listed: [14] | [15] | [16] | [17] | [18] | [19]
inactive: all other assays above

CCC1(c2ccc(N)cc2)CCC(=O)NC1=O (stereo unspecified)
inactive: [1] | [2] | [14] | [4] | [5] | [6] | [7] | [9] | [15]

COP(=S)(OC)Oc1ccc(S(=O)(=O)N(C)C)cc1
active: [9] 35.2 µM
not listed: [1] | [3] | [8] | [15] | [18] | [19]
inactive: all other assays above

Nc1ccc(Cl)cc1C(=O)c1ccccc1
inactive: [1] | [18] | [4] | [5] | [6] | [7] | [8] | [9] | [15]
active: [14] 160 µM

Cc1ccccc1C(=O)Nc1cccc(OC(C)C)c1
active: [9] 57.3 µM
inactive: [16] | [17] | [2] | [18] | [4] | [5] | [6] | [7] | [8]

CCOP(=S)(OCC)Oc1nc(Cl)c(Cl)cc1Cl
active: [6] 69.6 µM | [9] 33.4 µM | [15] 117 µM | [11] 33.5 µM | [12] 25.8 µM | [13] 27.9 µM
not listed: [2] | [16] | [17] | [19]
inactive: all other assays above

C[C@]12CCC(=O)C[C@@H]1CC[C@@H]1[C@@H]2CC[C@]2(C)[C@@H](O)CC[C@@H]12
active: [8] 57.9 µM | [9] 61.4 µM and 57.3 µM | [15] 86.1 µM | [11] 18.6 µM
inactive: [16] | [17] | [14] | [18] | [4] | [5] | [6] | [7] | [8] | [9] | [15] | [10] | [12] | [13]

CC12CC1(C)C(=O)N(c1cc(Cl)cc(Cl)c1)C2=O (stereo unspecified)
not listed: [1]
inactive: all other assays above

ClC(Cl)=C(Cl)C(Cl)=C(Cl)Cl
active: [6] 163 µM | [7] 119 µM | [9] 66 µM | [15] 149 µM | [10] 14.6 µM | [11] 32.4 µM | [12] 29.2 µM | [13] 36.9 µM
not listed: [1] | [8] | [19]
inactive: all other assays above

COP(=O)(OC)OC
not listed: [1] | [3] | [5] | [10] | [11] | [12] | [13] | [15]
inactive: all other assays above

O=C(Cc1ccccc1)c1ccccc1
inactive: [1] | [14] | [18] | [4] | [5] | [6] | [7] | [15]
active: [9] 19.8 µM

[O-][Cl+2]([O-])O
not listed: [1] | [5] | [10] | [11] | [12] | [13] | [15]
inactive: all other assays above

Clc1ccc(COC(Cn2ccnc2)c2ccc(Cl)cc2Cl)cc1 (stereo unspecified)
active: [9] 6.8 µM
not listed: [2] | [10] | [11] | [12] | [13] | [16] | [17]
inactive: all other assays above

O=C(OC1CCCCC1)c1ccccc1C(=O)OC1CCCCC1
active: [9] 18.4 µM | [10] 7.93 µM | [11] 11.9 µM | [12] 11.7 µM | [13] 12.1 µM
not listed: [2] | [16] | [17]
inactive: all other assays above

O=C(O)C(Cl)(Cl)Cl
not listed: [1] | [5] | [8] | [15]
inactive: all other assays above

Oc1ccc(-c2ccccc2)cc1
active: [7] 176 µM | [9] 100 µM | [19] 27.9 µM | [10] 20 µM
not listed: [2] | [3] | [15] | [16] | [17]
inactive: all other assays above

COP(=S)(OC)Oc1ccc(Sc2ccc(OP(=S)(OC)OC)cc2)cc1
active: [9] 3.58 µM | [11] 20 µM | [13] 20 µM
not listed: [1] | [5] | [8] | [15]
inactive: all other assays above

NC(=O)O
not listed: [1] | [14] | [15] | [19]
inactive: all other assays above

N#CCCO
inactive: [16] | [17] | [2] | [4] | [6] | [7] | [8] | [9] | [15] | [19]
